Seven compounds from PubChem BioAssay (EPA / NIEHS) can be followed below.

A short description of experiment [1]: ACEA_ER_80hr: ACEA Biosciences xCELLigence Real-Time Cell Analysis on Estrogen Receptor Agonism for Proliferation (AID 2282667; active = hit-call score of the fitted dose curve at least 0.9, where 1 is the maximum). The settings on record: T47D proliferation, impedance (xCELLigence), 80 h. In outline:
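Real-time impedance growth kinetics of human T-47D breast cells read 80 h after dosing, gain-of-signal fitted relative to DMSO. Compounds: 1:4 serial series, top final concentration 100 uM, n = 2.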

A short description of experiment [2]: APR_HepG2_MicrotubuleCSK_1hr: Apredica 1-hour HepG2 Assay for Microtubule CSK Stabilty (AID 2282669). The settings on record: HepG2 microtubule cytoskeleton imaging, actives raise or lower the signal. A digest of the protocol: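 Alpha-tubulin immunofluorescence, imaged by automated high-content microscopy with Hoechst nuclear segmentation, measured cytoskeletal change after 1 h dosing of HepG2 at 0.39–200 uM in 0.5% DMSO. Activity fitted in both directions relative to DMSO.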

Experiment [3] is described as follows: APR_HepG2_NuclearSize_1hr: Apredica 1-hour HepG2 Assay for Nuclear Size (AID 2282670). The settings on record: high-content imaging, actives raise or lower the signal. In outline:
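Nuclear size measured by high-content imaging of Hoechst 33342 nuclear stain after formaldehyde fixation; human HepG2 line exposed 1 hr to compounds at 0.39–200 uM in 0.5% DMSO, with bidirectional curve fitting relative to DMSO.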

Experiment [4] can be described thus: APR_HepG2_p53Act_1hr: Apredica 1-hour HepG2 Assay for p53 Activation (AID 2282671). The settings on record: high-content imaging, actives raise or lower the signal. A digest of the protocol:
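After 1 h exposure (0.39–200 uM, 0.5% DMSO final, duplicates), fixed HepG2 cells were labelled with anti-p53 antibody plus Hoechst nuclear stain. Fluorescence quantified by automated 20x imaging; changes fitted in both directions against DMSO.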

The nature of experiment [5]: APR_HepG2_P-H2AX_1hr: Apredica 1-hour HepG2 Assay for H2AX Phosphorylation (AID 2282673). The settings on record: high-content imaging, actives raise or lower the signal. In outline: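 Phospho-H2A.x immunofluorescence (1:200, FITC secondary) plus Hoechst nuclear stain, quantified by high-content imaging in HepG2 after 1 hr compound exposure. Ten concentrations, 0.39 to 200 uM, in duplicate with 0.5% DMSO; fit both directions against DMSO.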

Experiment [6] can be described thus: APR_HepG2_CellCycleArrest_24hr: Apredica 24-hour HepG2 Assay for Cell Cycle Arrest (AID 2282905).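 Also: cell cycle arrest scored as ratio of 2N to 4N nuclear DNA content.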 The settings on record: imaging, actives raise or lower the signal. A digest of the protocol: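 After 24 h exposure at 0.39–200 uM in 0.5% DMSO, fixed cells received Hoechst 33342 staining. Imaging quantified per-nucleus DNA content; gain or loss fitted against DMSO controls.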

The nature of experiment [7]: APR_HepG2_StressKinase_1hr: Apredica 1-hour HepG2 Assay for Stress Kinase (AID 2282906). The settings on record: HepG2 stress kinase (phospho-c-Jun) imaging, actives raise or lower the signal. A digest of the protocol: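 High-content imaging of phospho-c-Jun immunostaining (with Hoechst nuclear identification) after a 1 h exposure of HepG2 cells to 10 concentrations from 0.39 to 200 uM, final DMSO 0.5%. Fitted bidirectionally against DMSO.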

The nature of experiment [8]: APR_HepG2_NuclearSize_24hr: Apredica 24-hour HepG2 Assay for Nuclear Size (AID 2282907). The settings on record: high-content imaging, actives raise or lower the signal. In outline: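 Nuclear size from Hoechst 33342-stained, formaldehyde-fixed HepG2 nuclei imaged by high-content microscopy, after 24 h dosing at ten concentrations from 0.39 to 200 uM in 0.5% DMSO; gain or loss relative to DMSO baseline.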

A short description of experiment [9]: APR_HepG2_CellLoss_24hr: Apredica 24-hour HepG2 Assay for Cell Loss (AID 2282908).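 As to AC50: fit in both directions so a hit may be cell loss or gain.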 The settings on record: high-content imaging. In outline: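 Nuclei stained with Hoechst 33342 after formaldehyde fixation (3.7%) were imaged at 20x to count cells. Exposure lasted 24 hr, at ten concentrations from 0.39 to 200 uM in duplicate, with 0.5% v/v DMSO. Fit bidirectional, relative to DMSO.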

A short description of experiment [10]: APR_HepG2_MitoticArrest_24hr: Apredica 24-hour HepG2 Assay for Mitotic Arrest (AID 2282910). The settings on record: high-content imaging, actives raise or lower the signal. In outline:
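HepG2, 24 hr dosing, 0.39–200 uM, 0.5% DMSO final. Formaldehyde-fixed, Triton-permeabilised, anti-phospho-histone H3 plus Hoechst. ArrayScan imaging at 20x; bidirectional fit vs DMSO baseline.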

Experiment [11] in a line: APR_HepG2_MitoMembPot_24hr: Apredica 24-hour HepG2 Assay for Mitochondrial Membrane Potential (AID 2282911). The settings on record: imaging, actives raise or lower the signal. A digest of the protocol:
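Mitochondrial membrane potential imaged via MitoTracker Red CMXRos (250 nM, 30 min pre-fixation) in fixed HepG2 cells with Hoechst nuclear identification. Ten concentrations 0.39–200 uM, 24 h treatment, 0.5% DMSO; CCCP as positive control.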

Experiment [12] can be described thus: APR_HepG2_MitoMass_24hr: Apredica 24-hour HepG2 Assay for Mitochondrial Mass (AID 2282912). The settings on record: high-content imaging, actives raise or lower the signal. A digest of the protocol: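 Endpoint is MitoTracker Red CMXRos (250 nM, 30 min, pre-fixation) intensity from 20x high-content imaging, nuclei located by Hoechst. Human HepG2 cells received ten concentrations from 0.39 to 200 uM in 0.5% DMSO for 24 hr, duplicate wells. Bidirectional fit relative to DMSO.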

Experiment [13] can be described thus: APR_HepG2_p53Act_24hr: Apredica 24-hour HepG2 Assay for p53 Activation (AID 2282913).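 Also: p53 protein immunofluorescence averaged per cell in HepG2 with Hoechst nuclei.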 The settings on record: high-content imaging, actives raise or lower the signal. A digest of the protocol: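 Fluorescence imaging of formaldehyde-fixed HepG2 cells labelled for p53 and with Hoechst, 24 h after dosing (0.39–200 uM, duplicate wells, 0.5% v/v DMSO). Signal fitted in both directions relative to DMSO.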

The nature of experiment [14]: APR_HepG2_CellCycleArrest_72hr: Apredica 72-hour HepG2 Assay for Cell Cycle Arrest (AID 2282914). The settings on record: high-content imaging, actives raise or lower the signal. In outline: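 Read-out: nuclear DNA content from Hoechst 33342 high-content imaging (20x, six fields/well) after 3.7% formaldehyde fixation, fitted bidirectionally against DMSO. Treatment was 72 h in HepG2, ten concentrations 0.39–200 uM, duplicate, 0.5% DMSO.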

Experiment [15] is described as follows: APR_HepG2_MitoMass_1hr: Apredica 1-hour HepG2 Assay for Mitochondrial Mass (AID 2282674). The settings on record: high-content imaging, actives raise or lower the signal. A digest of the protocol: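 Mitochondrial mass is taken from MitoTracker Red CMXRos (250 nM, 30 min, pre-fixation) fluorescence imaged at 20x in HepG2 cells. Exposure lasted 1 hr across ten concentrations, 0.39 to 200 uM, 0.5% DMSO; DMSO baseline, bidirectional fitting.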

Experiment [16] is described as follows: APR_HepG2_MitoMembPot_1hr: Apredica 1-hour HepG2 Assay for Mitochondrial Membrane Potential (AID 2282675). The settings on record: imaging, actives raise or lower the signal. A digest of the protocol: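 Mitochondrial membrane potential read as MitoTracker Red CMXRos intensity by automated imaging of fixed HepG2 cells. Dye at 250 nM for 30 min pre-fixation; compounds 0.39 to 200 uM for 1 hour, duplicate wells, 0.5% DMSO.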

Experiment [17] is described as follows: APR_HepG2_MicrotubuleCSK_24hr: Apredica 24-hour HepG2 Assay for Microtubule CSK Stabilty (AID 2282909). The settings on record: HepG2 microtubule cytoskeleton imaging, actives raise or lower the signal. In outline:
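Fixed HepG2 cells were stained for alpha-tubulin and imaged after 24 hr exposure to ten concentrations spanning 0.39–200 uM in 0.5% DMSO. Signal change was fitted in both directions relative to DMSO; taxol was the positive control.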

Experiment [18] is described as follows: APR_HepG2_MitoticArrest_1hr: Apredica 1-hour HepG2 Assay for Mitotic Arrest (AID 2282672). The settings on record: high-content imaging, actives raise or lower the signal. A digest of the protocol:
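Ten-point concentration series (0.39 to 200 uM, duplicates, 0.5% v/v DMSO) applied to human HepG2 liver cells for 1 hr. High-content imaging of phospho-histone H3 and Hoechst-stained nuclei after fixation and permeabilization; DMSO-normalised bidirectional fit.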

Results filed as inconclusive are left out. Some compounds were tested as several samples or in several runs, with calls that do not always agree. The source made the active and inactive calls. The calls were made as follows, unless noted: active = hit-call score of the fitted dose curve at least 0.9, where 1 is the maximum; inactive = score below 0.9.

By AC50 is commonly meant the midpoint of the concentration-response curve, whichever way the signal moves.

As for `N#Cc1cc(Br)c(O)c(Br)c1`, the result in experiment [1], in experiment [2], in experiment [3], in [4], in experiment [5] and in [6] was inactive. Moreover, the compound was classed as inactive in [7], in experiment [8], in experiment [9], in experiment [10], in experiment [12] and in [13]. Also, the AC50 in [11] was 89.4 µM (active); in [14], 100 µM (active).
`OC(c1ccc(Cl)cc1)(c1cncnc1)c1ccccc1Cl` (stereo unspecified): the compound was called inactive in experiment [1], in experiment [3], in experiment [4], in experiment [6], in experiment [8] and in experiment [12]. The call in experiment [13] and in experiment [14] was inactive. Further, the AC50 in experiment [9] was 108 µM (active); in [10], 91.1 µM (active); in experiment [11], 31.5 µM (active).
Regarding `COc1cnc(OC)n2nc(NS(=O)(=O)c3c(OCC(F)F)cccc3C(F)(F)F)nc12`, the outcome in experiment [1], in [3], in [4], in [15], in experiment [16] and in [6] was inactive. Moreover, the compound was classed as inactive in [8], in experiment [9], in experiment [17], in [10], in experiment [11] and in experiment [12]. In addition, the call in experiment [13] and in experiment [14] was inactive.
As to `COC(=O)C(C)Oc1ccc(Oc2ccc(Cl)cc2Cl)cc1` (stereo unspecified), the compound was called inactive in experiment [3], in [4], in experiment [5], in experiment [16], in experiment [6] and in experiment [7]. The call in experiment [8], in [9], in experiment [10], in [11], in experiment [12] and in experiment [13] was inactive. The result in experiment [14] was inactive. For the same compound, the concentration at half-maximal activity (AC50) in experiment [11] is 129 µM (active).
Consider `Cc1c(F)c(F)c(COC(=O)C2C(/C=C(\Cl)C(F)(F)F)C2(C)C)c(F)c1F` (stereo unspecified), for which the compound was called inactive in experiment [1], in experiment [3], in [4], in [6], in experiment [8] and in [9]. In addition, the outcome in experiment [10], in experiment [11], in experiment [12], in [13] and in [14] was inactive.
In the case of `C#CCOS(=O)OC1CCCCC1Oc1ccc(C(C)(C)C)cc1` (stereo unspecified), the concentration at half-maximal activity (AC50) in experiment [1] was 0.355 µM (active); in experiment [6], 3.03 µM (active); in experiment [9], 7.2 µM (active); in experiment [17], 38.4 µM (active); in [11], 6.31 µM (active); in experiment [14], 2.92 µM (active). For the same compound, the result in experiment [3], in experiment [4], in experiment [15], in [8], in [10] and in [12] was inactive. Also, the call in experiment [13] was inactive.
Regarding `CON(C)C(=O)Nc1ccc(Cl)c(Cl)c1`, the compound was classed as inactive in experiment [1], in [3], in [4], in experiment [18], in experiment [5] and in experiment [7]. The call in experiment [8], in experiment [9], in experiment [10], in experiment [12], in [13] and in experiment [14] was inactive. Also, the AC50 is 31.2 µM (active) in [6] and 28.9 µM (active) in [11].
